Among all 69,000 compounds or so, about 8,600 (12%) showed an effect of 50% or more. This is one part of a sample in which strong results are shown more often than they occur.

The subject of this test is Plasmodium berghei. The test is described as follows: Screen against P. berghei liver stage (PbLuc), transformed with Luciferase, at 10uM. It is filed as functional, HepG2. Particulars: tested at 10 uM.
Regarding `O=C(Nc1cccnc1)[C@H]1C[C@@H]2CCN(c3nncs3)C[C@H]2O1`, the INHIBITION is -13.2%.

For `c1ccc(COC[C@]23COC[C@H]2CN(c2ncccn2)C3)nc1`, the INHIBITION turned out to be 53%. The result for `CNC(=O)CN1CC[C@H]2CN(C(=O)c3ccccc3C)C[C@H]2C1` reads -28%. In the case of `CCN1CC(CN(C)Cc2nc(-c3ccoc3)oc2C)CC1=O` (centres undefined), the INHIBITION is 39.6%. The result for `CCCc1cncnc1N1CCC(NCCc2ccc(O)cc2)CC1` reads 49.9%; that for `Cc1cc(NC(=O)N2CCN(C)CC2C)n(Cc2ccccc2)n1` (centres undefined), 43.4%; that for `CCc1c(-c2ccccc2)nc2c(c(C)c(C)n2CCN(C)C)c1N`, 45%.

With `Cc1csc2nc3n(c(=O)c12)CCN(Cc1ccccn1)CC3`, the INHIBITION is reported as 1.5%.

In the case of `Cn1cc(CN2CCOCC3(CCN(C4CCOCC4)C3)C2)cn1` (centres undefined), the INHIBITION came out at 11.6%. The result for `CN(Cc1ccc2c(c1)OCO2)Cc1nc2c(cnn2C)c(=O)[nH]1` reads 13.9%; that for `O=C(CCN1CCc2c(ncn2C2CC2)C1)NC1CCCC1`, -45.6%; that for `CS(=O)(=O)N1CCCCC12CCCN(Cc1nccs1)C2` (centres undefined), 60.3%. The value for `CNC(=O)c1cn2cc(-c3cccc(Cl)c3)n(CC3CC3)c(=O)c2n1` was 55.4%. Turning to `O=S(=O)(C1CC1)N1CCO[C@H]2[C@H](OCC3CC3)CC[C@@H]21`, the INHIBITION is -2.35%. With `COc1ccc(CNC(Cc2ccsc2)c2ccc(C)cn2)c(OC)c1` (centres undefined), the INHIBITION worked out at 68.4%. The value for `Cc1ncsc1C(=O)NC1CCN(CCCC#N)CC1` was 33.7%; that for `N#CCCN(CC(=O)Nc1ccc(Br)cc1Cl)Cc1cccnc1` was 64.3%. The value for `Cn1cnc(S(=O)(=O)N2C[C@H]3CC[C@@H](C2)N(Cc2cscn2)C3=O)c1` was 10.5%; that for `CCN(Cc1cccs1)C(=O)c1ccc(=O)n(C)c1` was 28.7%. The result for `COCCN1CCC2(CC1)COc1ccccc1S(=O)(=O)N(C)C2` reads -4.32%; that for `COCCN1CCC(CN(CC2CCCO2)C(=O)CCC(F)(F)F)CC1` (centres undefined), 6.67%; that for `CC1CC(=O)c2cc(C(=O)N3CCc4ccccc4C3)c(=O)[nH]c2C1` (centres undefined), 10.9%. In the case of `Cc1ccccc1N1CCCN(C(=O)CN2C(=O)OC[C@@H]2C(C)C)CC1`, the INHIBITION is 23%.

On to `OCCN1CCOC2(CCCN(c3cccc(F)c3)C2)C1` (centres undefined), for which the INHIBITION was determined as 43.8%. As for `O=C1CN(C(=O)C2CCC3(CC2)CNC(=O)c2ccccc2O3)CCN1` (centres undefined), the INHIBITION is recorded as 43.6%. With `CCCNC(=O)c1ccc(S(=O)(=O)NCC2(O)CCCNC2)cc1` (centres undefined), the INHIBITION was 43.4%.

On to `Cc1cc(C(=O)N2CCN(Cc3ccsc3)CC2)n(C)n1`, for which the INHIBITION is recorded as -3.2%. As to `CC(C)C(NC(=O)c1cnc(N2CCOCC2)nc1)c1cccs1` (centres undefined), the INHIBITION was 38.7%. The value for `O=C1N(Cc2cccc(F)c2F)CCCC1(O)CNCC1CCCCC1` (centres undefined) was 69.1%; that for `COc1c(CNCCNC(=O)c2cccs2)c(C)nn1C` was -79.3%. The value for `O=C(NCc1cnc2n1CCN(Cc1cccs1)C2)c1ccno1` was 12.2%; that for `CN(C)C(=O)c1ccc(C2CCCNC2)nc1` (centres undefined) was 12.3%; that for `COC(=O)c1ccccc1NC(=O)c1c(C)cn(C)c1CC(=O)O` was 19.2%.

As for `Cn1cc(CN2CCCC23CCN(C(=O)c2cccs2)CC3)cn1`, the INHIBITION is 28.4%. For `CCS(=O)(=O)c1ncc(CN2CCCC2)n1CCc1ccccc1`, the INHIBITION is 13%. As to `CC(Cn1cccn1)NCc1nc(-c2ccccn2)no1` (centres undefined), the INHIBITION is given as -62.7%. Regarding `CCCOCC(=O)N1CCc2nc(NC)nc(C(=O)N3CCCC3)c2C1`, the INHIBITION was determined as -5.08%. For the compound `O=C(NCC1CCCO1)c1nc2c(s1)CCCN2Cc1ccccc1` (centres undefined), the INHIBITION came out at -57.7%. The value for `Cc1cc2cccc(C(=O)N3CCOC4(CNCCOC4)C3)c2o1` (centres undefined) was 30.5%; that for `O=C(NCc1ccccc1)c1nn(C2CCS(=O)(=O)C2)c2c1CCCC2` (centres undefined) was 20.1%.

Turning to `CN1CCC(N2CCOC[C@H]2c2nc(C(C)(C)C)c[nH]2)CC1`, the INHIBITION was determined as 49.5%. The result for `NC(=O)C(Cc1ccccc1)NS(=O)(=O)Cc1ccccc1F` (centres undefined) reads 50.5%; that for `Cc1ccc(=O)n(CC2(O)CCN(Cc3cnc(N(C)C)nc3)CC2)n1`, 14.7%. `O=c1c(NCCc2ccc(O)cc2)c(NCc2ccccn2)c1=O`: the INHIBITION amounted to 23.7%. With `COCC1CN(C(=O)Cc2ccccn2)Cc2cn(CC3CC3)nc21` (centres undefined), the INHIBITION is on record as -26%.

Regarding `Cc1nc(COC[C@@H]2CC[C@H]3NCC[C@H]3O2)cs1`, the INHIBITION is given as 55.6%. Consider `O=C(Cn1ccc2ccccc21)Nc1cc(N2CCCC2)ncn1`, for which the INHIBITION was determined as 27.5%. On to `Cc1cnn(Cc2cc(F)ccc2F)c1NC(=O)C1COCCO1` (centres undefined), for which the INHIBITION came to 2.01%. The result for `CC(=O)N1CCCC1c1cccc(Cc2ccc(F)cc2)n1` (centres undefined) reads 13.6%; that for `Cc1cc(C)n(C2CCCN(C(=O)Cc3cccc(F)c3)C2)n1` (centres undefined), 19.4%. The result for `Fc1ccccc1CN1C[C@@H](OCc2ccncc2)[C@H]2OCCC[C@H]21` reads 23.5%.

Turning to `CC(C)(C)n1cc(C2=CCN(CCc3ccccc3)CC2)cn1`, the INHIBITION turned out to be 50.2%. With `CC(NC(=O)NCc1ccccc1F)(C(=O)O)c1ccco1` (centres undefined), the INHIBITION came out at 25.1%. The value for `Cc1cnc(N2CCC3(CC2)CC(N(C)Cc2ccncc2)C3)nc1` was 49.1%.

As to `CCN1CCN(C(=O)Cn2nc(C(F)(F)F)c(Br)c2C2CC2)CC1`, the INHIBITION is reported as 30.8%. The value for `OCC1(O)CCN(c2ccnc3c(C(F)(F)F)cccc23)CC1` was 17.5%; that for `CNC(=O)c1cc2c(nc1NCC(C)C)CCN(S(=O)(=O)C1CC1)CC2` was -6.75%. Turning to `Cc1cc(C(=O)NCCN2CCC(C)CC2)nn1C(C)(C)C`, the INHIBITION is on record as 36.8%. The value for `CCn1c(-c2ccccc2)nn(CC(=O)NCCc2c[nH]cn2)c1=O` was 31.4%.

As to `COCCOCC(=O)N1CCC2(CCCN(C3CCOCC3)C2=O)C1` (centres undefined), the INHIBITION is listed as -7.7%. The value for `Cc1cccc(COC[C@]23COC[C@H]2CN(c2ncccn2)C3)n1` was 38.1%; that for `O=C(NCc1ccccc1)[C@H]1C[C@H]2CN(C(=O)NC3CCCC3)C[C@@H]1O2` was 7.65%; that for `Cc1cc(C(=O)CN2C(=O)c3ccccc3CS2(=O)=O)c(C)[nH]1` was 56.4%.

Regarding `CCc1nccn1-c1cncc(C2CCCN2CC(=O)N2CCCC2)n1` (centres undefined), the INHIBITION is 4.08%.

For `CC(CN(C)C)Nc1nc(O)cc(Cc2ccccc2F)n1` (centres undefined), the INHIBITION is on record as 39.3%. The result for `CCn1nc(C)cc1C(=O)OCC1CC(=O)N(Cc2ccccc2)C1` (centres undefined) reads 10.1%. The result for `CN(C)CCN(C)C(=O)c1ccccc1-n1cc(CN(C)C)cn1` reads 1.5%; that for `CO[C@@H]1CC[C@@H](NC(=O)c2ccc(OCCN3CCCC3)cc2)[C@H]1O`, 34.25%. The result for `O=C(O)CCn1ccc(=O)c2ccccc21` reads 35.1%. `NC(=O)C1CCCN1Cc1cccc(NC(=O)c2cc(Cl)cc(Cl)c2)c1` (centres undefined): the INHIBITION is recorded as 68.8%. The result for `Cc1cc(C)n(CC2CCCN2C(=O)c2cnccn2)n1` (centres undefined) reads -3.7%; that for `Cc1[nH]ncc1C(=O)NCC1CCC2(CC1)OCCO2`, 32%; that for `COc1ccc(C2SCC(=O)N2c2ncc(C)s2)cc1` (centres undefined), 24.7%. The result for `Cc1occc1C(=O)N1CCC[C@]2(C[C@@H](OCc3ccccn3)CO2)C1` reads 22.9%; that for `CNC(=O)Cc1ccccc1NC(=O)N[C@H]1c2ccccc2C[C@H]1O`, 54.5%. For the compound `CCCn1ccnc1CN1CC[C@@H](NC(=O)c2cccnc2)[C@H](O)C1`, the INHIBITION was 12.9%.

Take `CC(=O)N1CCC(NC(=O)c2cc(Cl)ccc2-n2cnnn2)CC1`: the INHIBITION amounted to 37.7%. Take `CC(C)C(=O)N1CCN(Cc2ccccn2)CC2(CC(=O)N(C)C2)C1` (centres undefined): the INHIBITION was determined as 5.04%. With `CCn1cc(C(=O)N2CCOC(c3nc(-c4cccs4)no3)C2)cn1` (centres undefined), the INHIBITION was found to be 73.8%. In the case of `COCCc1noc(CN2C(=O)OC[C@@H]2C(C)C)n1`, the INHIBITION came to 55.9%.

With `COC[C@]12COC[C@H]1CN(S(=O)(=O)c1cccnc1)C2`, the INHIBITION turned out to be 33%. For the compound `CC(C)n1ccnc1C1CCCN(c2nc3ccccc3s2)C1` (centres undefined), the INHIBITION is recorded as 61.2%. As to `Cc1nn2cnnc2c(C)c1CCC(=O)Nc1nnc(C(C)C)s1`, the INHIBITION was -23.5%. The value for `CCc1nc2c(N3CCC4(CC3)CC(=O)N(CC)C4)ncnc2o1` was 26.8%. As for `O=C(NCc1cn2c(n1)CN(Cc1ccncc1)CC2)C1CCC1`, the INHIBITION was determined as 43.9%.

As to `CCc1ccc(C(=O)Nc2cccc(CN3CCCC3C(N)=O)c2)cc1` (centres undefined), the INHIBITION came out at -40.7%.

For `Cc1cc(C(=O)NCc2cccnc2N(C)C)c(C)o1`, the INHIBITION is 26.3%. Consider `O=C(NC1CCN(c2nccs2)CC1)c1cccs1`, for which the INHIBITION is on record as 22.2%. `OC1CCN(Cc2ccc(CNc3ncc(Cl)cc3F)cc2)CC1`: the INHIBITION is 63.7%. The value for `COc1ccccc1CC(=O)N1CCCC(n2nc(C)cc2C)C1` (centres undefined) was 27.1%. The result for `COCCNC(=O)C1CN(Cc2csc(C)n2)Cc2ccnn2C1` (centres undefined) reads 62.5%.

As to `O=C(CCc1nc2ccccc2[nH]1)N1CCCC(n2cccn2)C1` (centres undefined), the INHIBITION is recorded as 40.75%. On to `Cc1cc(Br)c2c(c1)C1(CC(=O)Nc3c1cnn3C(C)C)C(=O)N2` (centres undefined), for which the INHIBITION is given as -34.8%. With `CN1CCN(C2CCN(CC(O)c3ccccc3)CC2)C1=O` (centres undefined), the INHIBITION amounted to 16.715%. The result for `O=C(c1cnccn1)N1CCCC2(CCN(Cc3cccnc3)C2)C1` (centres undefined) reads -19.5%. The value for `Cn1ncnc1CNc1ccccc1C(=O)NC(C)(C)C` was 1.2%. The value for `COc1ccccc1C(=O)Nc1c(F)c(C(=O)NCCC(C)C)nn1C` was 57%; that for `N#Cc1nccnc1N1CCC(C(O)c2cccs2)CC1` (centres undefined) was 42.4%. Take `Cc1cc(C)c(CNC(=O)N2CCCC2c2cc(C)on2)c(=O)[nH]1` (centres undefined): the INHIBITION amounted to 81.3%. Take `Cc1occc(=O)c1OCC(=O)N1CCc2ccccc2C1`: the INHIBITION is listed as -8.04%. The value for `CC1(C)CNC(=O)CN(C(=O)Cc2ccccc2)C1` was -1.99%. The result for `CCOCc1ccccc1NC(=O)NC1CCN(CC(F)(F)F)C1` (centres undefined) reads 38.3%. The value for `CC1CN(C(=O)c2ccnc(-n3cncn3)c2)c2ccccc2S1` (centres undefined) was -40.7%; that for `CC(C)c1nc(COc2cccc3c2NC(=O)CO3)cs1` was 79.1%; that for `Cc1ccc(-c2nc(CCNC(=O)NCC(C)(C)C(N)=O)co2)cc1` was 27.6%.

As to `Cn1cc(C[C@H]2[C@H](O)CCN2CC2CC2)cn1`, the INHIBITION was 18.8%.

Turning to `COc1ccc(CN(C)c2ncc(S(N)(=O)=O)s2)c(OC)c1`, the INHIBITION amounted to -28.2%. The value for `CC(C)c1nn(C)c(N(C)C)c1CNCc1cscn1` was -11%; that for `c1cc(CNc2ccc(-c3nc(C4CC4)no3)cn2)no1` was 1.98%.

Source of the values: ChEMBL document CHEMBL4513216, “Probing the Open Global Health Chemical Diversity Library for Multistage-Active Starting Points for Next-Generation Antimalarials” (ACS Infect Dis, 2020).
